# Test results: the OligoGym collection
# Target: TAF3
# Assay: pooled miR-30 sensor sort-seq; sequence = guide strand
# Settings: shRNA
# Also: reference of the scale not given here.
row,Sequence,sensor-assay potency score (higher = more potent)
1,TAAACTTGTAGGGATCTGCCTC,0.187
2,TTGATTTTAAACTTGTAGGGAT,0.554
3,TAACACAACATCTAGCGTGTCC,0.323

# Target: TAF4
# Assay: as above
# Settings: shRNA
row,Sequence,sensor-assay potency score (higher = more potent)
1,TTTGTCGCGTGAACTGTCTGGG,0.638
2,TATTCTTGCACTTTCTTCTGAC,0.569
3,TTAATGTCATCATCGTCCCGAA,-0.403
4,TACATCTGGATGTAATTCCGTT,-0.473
5,TTACCTATTTCTAATATTCTTC,-0.515
6,ATTAATGTCATCATCGTCCCGA,0.127
7,TACATAACTTACTACATCTGGA,-0.0503
8,TTAACTGTTCTGGATCTTCTTG,-0.704
9,TTAAGTTCTCGGTATAACCTGC,0.0759
10,TAGACATACACCTACATAGTAA,-0.674
11,TATTTTTCTGTGCAGCAGCTGC,-0.881
12,TAACTGTTCTGGATCTTCTTGT,0.732

# Target: TAF5
# Assay: as above
# Settings: shRNA
row,Sequence,sensor-assay potency score (higher = more potent)
1,TAAGACTAGATAATACTCGTAG,0.809
2,TAATCGAACTGTATTATCCATT,-0.885
3,TTATCTTATCCAACTTATCTGA,-0.244
4,TAATACTCGTAGGTCATCCTGG,0.422
5,TATCTGTTGCTTACTACGCGGC,-0.346
6,TATCTTATCCAACTTATCTGAA,-0.846
7,TAGTATTCTTCATACATTGTGG,-0.781
8,TTGTTTGACACTACGAAGCTTT,0.143
9,TTGATTGTAGACTAGCTCCAAG,-0.676
10,TTGAATCTGCAAAACCTCCAGC,0.0484
11,TATCTGAATCTTTCAACTCAGG,-1.06
12,TAAGTGAACAGACTGTATCAGT,-0.556

# Target: TARBP2
# Assay: as above
# Settings: shRNA
row,Sequence,sensor-assay potency score (higher = more potent)
1,TCGTACACAGGCGTCTTCCCTA,-0.68
2,TTTGAGAAGGTCGTACACAGGC,-0.0476
3,TTCTCTCCTACTGAATTTCGTA,-0.854
4,TTTCGTAGAGAATCCCAGGTGC,0.652
5,TATTCTGGTCCCATACTCCTGC,0.18
6,TGAATTTCGTAGAGAATCCCAG,-0.515
7,TTTCGAAGACCATCCAGGCGGG,-0.916
8,TCCTGCAGAAGGCTGATCGGGG,-1.33
9,TGCTGCAGCAGTAAAAACCGGA,-0.386
10,TTTCTGCACCACCAGCTCCTGC,-1.56
11,TAGGACTACAGATGGAACTGGG,0.0896
12,TTGCAGAGCCATGACACACAGT,-0.909
